Assay results: PubChem BioAssay AID652095 (National Center for Advancing Translational Sciences (NCATS), 2013)
Activity calls are given as the source filed them.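 The calls were made as follows: active = glucocerebrosidase enzyme activity raised in patient cells of every tested mutation; inactive = no rise in glucocerebrosidase activity for any mutation.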

What follows are compounds tested against Lysosomal acid glucosylceramidase (Homo sapiens) (UniProt P04062) (assay: Extended Characterization of Activators of N370S glucocerebrosidase as a Potential Chaperone Treatment of Gaucher Disease: Quantification of GCase activity). Settings: Gaucher patient macrophages, GCase 4MU fluorescence.
Description: Glucocerebrosidase (GCase) catalyzes the hydrolysis of beta-glucocerebroside to glucose and ceramide in lysosomes. Mutations in the glucocerebrosidase gene result in Gaucher disease, an autosomal recessive lysosomal storage disorder. Many of the mutations encountered in patients with Gaucher disease are missense alterations that may cause misfolding, decreased stability and/or mistrafficking of this lysosomal protein. […] These inhibitors include iminosugar analogs and other inhibitors that were discovered as part of previous work. However, the enhancement of enzyme activity by the chaperone action of an enzyme inhibitor must be balanced against the direct inhibition of the enzyme. […] In this extended characterization of our probe, we have further characterized the activity of ML198 in patient-derived cellular models of Gaucher disease. In Gaucher-derived macrophages from 17 patients, with 4 separate mutation, we quantified GCase activity using a fluorescence read-out. NIH Chemical Genomics Center [NCGC] NIH Molecular Libraries Probe Production Centers Network [MLPCN] […]
Treated cells were cultured in black 96-well plates. After adding 100 µl assay buffer (200 mM sodium acetate (pH4), 5 mM 4MU-betaGlu and protease inhibitor cocktail (Sigma), cells were incubated for 1 hr at 37 degrees C. The reaction was halted using a stop solution (1 M NaOH and 1 M Glycine) and fluorescence measured.

Lysosomal acid glucosylceramidase (Homo sapiens), sequence (P04062 40-536 N409S): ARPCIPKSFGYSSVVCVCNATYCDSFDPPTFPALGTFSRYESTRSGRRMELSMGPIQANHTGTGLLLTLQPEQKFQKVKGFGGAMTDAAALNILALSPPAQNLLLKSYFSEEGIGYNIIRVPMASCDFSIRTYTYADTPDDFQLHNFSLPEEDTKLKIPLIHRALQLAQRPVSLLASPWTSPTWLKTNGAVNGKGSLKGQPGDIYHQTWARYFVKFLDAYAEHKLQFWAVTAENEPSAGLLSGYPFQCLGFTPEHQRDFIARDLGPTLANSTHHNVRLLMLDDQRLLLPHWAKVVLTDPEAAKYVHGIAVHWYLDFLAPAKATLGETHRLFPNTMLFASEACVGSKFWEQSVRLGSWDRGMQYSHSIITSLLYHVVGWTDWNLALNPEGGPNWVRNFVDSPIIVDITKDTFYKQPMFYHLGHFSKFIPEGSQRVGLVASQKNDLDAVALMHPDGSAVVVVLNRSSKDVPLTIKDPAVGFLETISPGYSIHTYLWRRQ

SMILES | outcome
C#Cc1ccc(NC(=O)c2cnn3c(C)cc(C)nc23)cc1 | active; increased
